Reference: PubChem BioAssay (Tox21)
A number with no mark means an inactive call. Where a call stands in place of a potency, no number is given. Active and inactive are the calls of the source. Calls come from the whole dose curve; as a rule, active = well fitted cell-killing curve with a large enough effect in the repeat runs; inconclusive = weak or mixed curves, or effect the other way; inactive = flat fitted curve, though single readings scatter.

experiment: qHTS assay to identify small molecule HDAC inhibitors - cell viability counter screen (AID 1259365); settings: HCT-116 viability, CellTiter-Glo ATP luminescence, 2 h; series mostly up to 92.4 µM; note: nearly all actives have a fitted effect of over 50% in size
Excerpt: U.S. Tox21 Program National Center for Advancing Translational Sciences [NCATS] NIH Chemical Genomics Center [NCGC] U.S. Environmental Protection Agency [EPA] National Institutes of Environmental Health Sciences [NIEHS] National Toxicology Program [NTP] U.S. Food and Drug Administration [FDA] Tox21 Assay Overview: Histone deacetylases (HDACs) are a group of epigenetic enzymes that regulate gene expression by histone deacetylation. HDACs are capable of introducing epigenetic modifications and such aberrations contribute to the onset and progression of several human diseases, thus making HDACs a popular therapeutic target. For identifying endogenous class I/II HDAC inhibitors a homogenous, luminogenic HDAC I/II cell based assay was used to measure the relative activity of class I and II HDACs from cells. Wild type HCT-116 cells were used to screen Tox21 compound libraries for identifying class I/II HDAC inhibitors.
Tox21 Assay Protocol Summary: HCT-116 cells were dispensed at 1,500 per well in 5uL of culture medium into white solid bottom 1536-well plates (Greiner Bio-One, Monroe, NC) using a Multidrop Combi (Thermo Scientific, Waltham, MA) dispenser. The assay plates were incubated at 37 C and 5% CO2 for an overnight, and then 23nL of compounds dissolved in DMSO and positive control were transferred using a Pintool station (Wako, San Diego, CA). The assay plates were incubated at 37C and 5% CO2 for 2hr. After compound treatment, 4uL of CellTiter-Glo reagent (Promega Corporation, Madison, WI) was added to each well of the assay plates using Flying Reagent Dispenser (FRD, Aurora Discovery, San Diego, CA) and incubated the assay plates at room temperature for 30min. The luminescence signal was quantified using a ViewLux plate reader (Perkin Elmer, Shelton, CT).

SMILES | Potency | activity change, negative = cytotoxicity
C=CCSSCC=C | inactive | –
COc1ccc(C(=O)c2c(C)n(CCN3CCOCC3)c3ccccc23)cc1 | inactive | –
CN1CC[C@]23c4c5ccc(O)c4O[C@H]2[C@@H](O)CC[C@H]3[C@H]1C5 | inactive | –
CCOC(=O)NC(O)C(Cl)(Cl)Cl (stereo not given) | inactive | –
CC(C)(C)c1ccc(CCOc2ncnc3ccccc23)cc1 | inactive | –
CCCC(C)(COC(N)=O)COC(=O)NC(C)C (stereo not given) | inactive | –
Clc1ccc(Cl)c(Cl)c1 | inactive | –
N#CC(C#N)=Cc1ccc(O)c(O)c1 | inactive | –
Clc1ccccc1 | inactive | –
CC[N+]1(C)CCCC(OC(=O)C(O)(c2ccccc2)c2ccccc2)C1 (stereo not given) | inactive | –
CCCCC1C(=O)NC(=O)N(C2CCCCC2)C1=O (stereo not given) | inactive | –
O=C(CCl)CCl | inactive | –
N#CC1(N=NC2(C#N)CCCCC2)CCCCC1 | inactive | –
O=[N+]([O-])O[C@H]1CO[C@H]2[C@@H]1OC[C@H]2O[N+](=O)[O-] | inactive | –
O=C=NC1CCCCC1 | inactive | –
CCOP(=S)(OCC)Oc1ccc(S(C)=O)cc1 (stereo not given) | inactive | –
C1CS1 | inactive | –
CCC(C)(C)O | inactive | –
Clc1ccc2ccccc2c1 | inactive | –
CCCCC(CC)CO[N+](=O)[O-] (stereo not given) | inactive | –

SMILES | Potency | activity change, negative = cytotoxicity
OC[P+](CO)(CO)CO | inactive | –
COc1cc(CC(C)N)c(OC)cc1Br (stereo not given) | inactive | –
C[C@]12C=CC3=C4CCC(=O)C=C4CC[C@H]3[C@@H]1CC[C@@H]2O | inactive | –
O=C(NC(=O)c1cc(F)c(F)cc1Cl)Nc1cc(F)ccc1N1CCC(C(=O)O)CC1 | inactive | –
CCOC(=O)c1cncn1C(C)c1ccccc1 (stereo not given) | inactive | –
CCOP(=S)(S)OCC | inactive | –
CC(Cl)C(=O)O (stereo not given) | inactive | –
O=C1c2ccccc2C(=O)N1SC(Cl)(Cl)Cl | inactive | –
Cc1nc(N(C)C)nc(OC(=O)N(C)C)c1C | inactive | –
C[CH2][Hg][S]c1ccccc1C(=O)O | inactive | –
ClCc1ccccc1Cl | inactive | –
Cc1nnc(-c2ccccc2)c(=O)n1N | inactive | –
Nc1cccc2ccccc12 | inactive | –
OCCSSCCO | inactive | –
O=CC=O | inactive | –
CC(C)CCCCCCCOC(=O)c1ccccc1C(=O)OCCCCCCCC(C)C | inactive | –
Cc1ccc(N)c(C)c1 | inactive | –
CCCCOC(=O)CCC(=O)OCCCC | inactive | –
CCCCCCCCCCCCN=C(N)N | – | -3.51% [at 3.27 µM]
c1ccc2sc(SNC3CCCCC3)nc2c1 | inactive | –
